PubChem BioAssay
“And” between values parts separate entries of the source, which are not always exact repeats. Equal entries are not always repeated. The source made the active and inactive calls. How the calls were made is not given here.

Each compound was assayed against L-lactate dehydrogenase (Plasmodium falciparum (isolate CDC / Honduras)) (UniProt Q27743) (assay: PfLDH activity inhibition – cell lysate, 3D7 strain, counter-screen for P. falciparum growth inhibition project (AID 2304;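 further: 0% = vehicle and 100% = reference inhibitor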)). Conditions: P. falciparum 3D7 crude extract, LDH APAD/NBT absorbance; at 2 µM; hits give high values.
L-lactate dehydrogenase (Plasmodium falciparum (isolate CDC / Honduras)), sequence (Q27743 whole entry, looked up): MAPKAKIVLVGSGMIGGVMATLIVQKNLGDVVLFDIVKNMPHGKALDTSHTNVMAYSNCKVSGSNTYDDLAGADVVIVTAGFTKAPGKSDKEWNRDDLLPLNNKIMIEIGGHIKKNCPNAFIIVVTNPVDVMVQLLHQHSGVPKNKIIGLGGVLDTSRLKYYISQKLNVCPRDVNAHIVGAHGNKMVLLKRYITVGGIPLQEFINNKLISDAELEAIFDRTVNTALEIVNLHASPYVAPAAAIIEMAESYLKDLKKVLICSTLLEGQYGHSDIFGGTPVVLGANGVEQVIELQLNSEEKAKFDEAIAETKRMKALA

SMILES	inhibition
COc1ccc(C(C(=O)NC2CCN(C[C@H](O)c3ccnc4ccc(OC)cc34)CC2)N2CCN(Cc3ccccc3)CC2)cc1 (stereo partly specified)	-9% (inactive)
CS(=O)(=O)c1ccc2nc(NC(=O)c3csnn3)sc2c1	0% (inactive)
O=C(/C=C/c1ccc(Cl)c(Cl)c1)NCCCCCN1CCCN(C(=O)Nc2cccc(F)c2)CC1	-3% (inactive)
Cn1ccnc1S(=O)(=O)CCNCc1ccc(-c2ccc3ncnc(Nc4ccc(OCc5cccc(F)c5)c(Cl)c4)c3c2)o1	-3% (inactive)
Cc1ccccc1C1CCN(C2CCC(NC(=O)/C=C/c3cccc(F)c3)CC2)CC1 (stereo unspecified)	-3% (inactive)
Cc1nc2ccccc2c(=O)n1NCc1ccc(Cl)c(Cl)c1	0% (inactive)
CCNc1cc(C)nc(Nc2ccc(NS(=O)(=O)c3ccccc3)cc2)n1	-3% (inactive)
CCCCCCCc1ccc(-c2c(C)[nH]c(C)c(Cl)c2=O)cn1	-2% (inactive)
O=C(C=Cc1cn(-c2ccccc2)nc1-c1cccs1)N1CCN(c2ccncc2)CC1	1% (inactive)
O=C(Nc1ccc(C(F)(F)F)cc1)Nc1ccccc1N1CCNCC1	4% (inactive)
CCC(CC(NCCCCNC(=O)c1ccc(NC(=O)c2ccc(Cl)cc2)cc1)c1ccccc1)c1ccccc1OC (stereo unspecified)	-1% (inactive) and 1% (inactive)
O=C(/C=C/c1ccc(Cl)c(Cl)c1)NCCCCCN1CCC(NC(=O)Nc2cccc(C(F)(F)F)c2)CC1	4% (inactive)
Cc1noc(C)c1-c1ccc2c(Nc3ccccc3C(C)(C)C)c(C(=O)NCc3ccc(OC(C)C)cc3)cnc2c1	0% (inactive)
FC(F)(F)c1cccc(CNCCCCCNCc2ccc(Cl)cc2)c1	-5% (inactive)
C[C@@H]1CN(c2nc(NCCc3ccc(O)cc3)nc(NCc3ccccc3-c3ccc(C(F)(F)F)cc3)n2)C[C@H](C)N1	7% (inactive)
CC1(CCc2ccccc2)N=C(N)N=C(N)C1c1ccc(Cl)c(Cl)c1 (stereo unspecified)	-8% (inactive)
CCN(CC)C(=NCCCCCCN=C(NC(N)=NCc1cccc(Cl)c1)N(CC)CC)NC(N)=NCc1cccc(Cl)c1	-8% (inactive)
Cc1nc(-c2ccc(-c3ccc(NC(=O)c4coc5ccc(N6C[C@@H](C)N[C@@H](C)C6)cc45)cc3)c(C)c2)no1	1% (inactive)

SMILES	inhibition
COc1ccc(CCn2c(=N)c(C(=O)NCc3cccnc3)cc3c(=O)n4cccc(C)c4nc32)cc1	0% (inactive)
O=C(NCC1CCN(Cc2ccc(F)cc2)C1)c1cc(-c2cccc(C(F)(F)F)c2)cs1 (stereo unspecified)	-2% (inactive)
c1ccc(COc2ccc(C3CCCCC3)cc2)nc1	0% (inactive)
Clc1ccc2c(NCCNc3ccnc4cc(Cl)ccc34)ccnc2c1	-6% (inactive)
NC1=NC(c2ccccc2)(c2ccccc2)C(=O)N1CC1CCC1	3% (inactive)
CCc1cn2c3c(cc(C(=O)N[C@@H](Cc4cc(F)cc(F)c4)[C@H](O)CNC4CC4)cc13)N(C)S(=O)(=O)CC2	0% (inactive)
CCNc1cc(C(=O)N[C@@H](Cc2ccc(F)c(F)c2)[C@H](O)CNCc2cccc(OC)c2)cc(N2CCCCS2(=O)=O)c1	-7% (inactive)
CN(C)CCOc1cc(NC(=O)Nc2ccc(-c3ccncc3)c(C(F)(F)F)c2)ccc1Cl	3% (inactive)
COc1c(C2CCN(CCCCNC(=O)c3noc(-c4ccc(C#N)cc4)n3)CC2)ccc2c1CCCC2	-1% (inactive)
CC1(C)N=C(N)N=C(N)N1OCCCCOc1ccccc1	-1% (inactive)
O=C(Nc1cccc(-c2cccc(-c3nc4ccccc4[nH]3)c2)c1)N[C@@H]1C[C@H]1c1ccccc1	2% (inactive) and 1% (inactive)
COc1cc(F)c2ncc(Cl)c([C@H](O)CN3CCC(NCc4cc5c(cn4)OCCO5)CC3)c2c1	4% (inactive)
CN1CCCN(Cc2ccc(-c3cccc(NC(=O)c4ccc(F)cc4)c3)cc2)CC1	1% (inactive)
COc1cccc(CNC(=O)c2cnc(N3CCN(c4ccncc4)CC3)c(Cl)c2)c1	5% (inactive)
COc1ccc(CNCc2ccccc2)cc1-c1ccc(S(=O)(=O)NCCN2CCCC2)cc1	-1% (inactive)
O=C(Nc1cc(Cl)c(Cl)cc1NC(=O)c1cccc(-c2ccccc2)c1O)c1cccc(-c2ccccc2)c1O	2% (inactive)
CCc1c(C)nc2nc(Cc3cccc(F)c3)nn2c1N1CCN(c2ccccn2)CC1	-1% (inactive)
Cn1ncc2c3c(CCN4CCC(NCc5cc6c(cn5)OCCO6)CC4)c(Cl)cnc3ccc21	0% (inactive)
